In PubChem BioAssay AID720597 (Broad Institute, 2013):
Measured potencies and affinities stand elsewhere. Activity calls are given as the source filed them.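 Rule for the calls: active = fitted half-maximal dose no more than twice the top valid tested dose, for compounds that lower signal; inconclusive = fit invalid, or curve flat with activity between -70 and -30; inactive = potency past limit, curve flat within ±30, or signal increasing.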

Biological target: NAD-dependent protein deacylase sirtuin-5, mitochondrial (Homo sapiens) (UniProt Q9NXA8)
Assay: SIRT5 deacylase inhibitors, dose response, biochemical, fluorescence imaging, cherry-pick, set 6 (AID 720597);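 note: lower AMC signal can also come from blocking the trypsin step; 0% = median of neutral control wells and -100% = median of positive control wells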
Conditions: Purified SirT5, succinyl-peptide-AMC/trypsin fluorescence; series mostly up to 15 µM; activity change, negative = inhibition: at the top concentration

Chain of NAD-dependent protein deacylase sirtuin-5, mitochondrial (Homo sapiens) (Q9NXA8 whole entry, looked up): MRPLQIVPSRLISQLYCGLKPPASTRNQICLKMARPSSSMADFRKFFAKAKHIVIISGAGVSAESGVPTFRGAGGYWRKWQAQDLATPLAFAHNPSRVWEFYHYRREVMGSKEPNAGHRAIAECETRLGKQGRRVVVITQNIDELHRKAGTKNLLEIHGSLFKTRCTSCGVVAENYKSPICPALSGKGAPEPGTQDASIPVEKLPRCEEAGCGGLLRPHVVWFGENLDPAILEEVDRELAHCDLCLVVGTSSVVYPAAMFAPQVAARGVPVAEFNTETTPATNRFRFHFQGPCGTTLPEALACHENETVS

SMILES | activity change, negative = inhibition
C[C@@H]1CN([C@@H](C)CO)S(=O)(=O)c2ccc(C3=CCCCC3)cc2O[C@H]1CN(C)S(=O)(=O)c1ccc(F)cc1 | -17.2% (inactive)
CCCC(=O)Nc1ccc2c(c1)OC[C@H](C)N(Cc1ccccc1)C[C@@H](C)[C@H](OC)CN(C)C2=O | -11.5% (inactive)
C[C@H]1CN([C@@H](C)CO)S(=O)(=O)c2ccc(/C=C/c3ccccc3)cc2O[C@H]1CN(C)C(=O)Nc1cc(F)ccc1F | 31.2% (inactive)
C[C@@H]1CN([C@@H](C)CO)C(=O)c2cc(NC(=O)Cc3cn(C)c4ccccc34)ccc2O[C@@H]1CN(C)Cc1ccc(Oc2ccccc2)cc1 | -10.4% (inactive)
COc1cccc(S(=O)(=O)N(C)C[C@H]2Oc3cc(C4=CCCC4)ccc3S(=O)(=O)N([C@H](C)CO)C[C@H]2C)c1 | -11.6% (inactive)
COc1ccc(S(=O)(=O)Nc2ccc3c(c2)C(=O)N([C@@H](C)CO)C[C@@H](C)[C@H](CN(C)Cc2ccc(C(F)(F)F)cc2)OCCCC[C@@H](C)O3)cc1 | -24.5% (inactive)
Cn1cnc(S(=O)(=O)N[C@H]2CC[C@@H](CC(=O)Nc3ccccc3)O[C@@H]2CO)c1 | 17% (inactive)
C[C@H]1CCCCO[C@@H](CN(C)C(=O)Nc2ccc(C(F)(F)F)cc2)[C@@H](C)CN([C@@H](C)CO)C(=O)c2cc(NS(=O)(=O)c3ccc(Cl)cc3)ccc2O1 | 18% (inactive)
Cc1ccc(S(=O)(=O)Nc2ccc3c(c2)C(=O)N([C@@H](C)CO)C[C@H](C)[C@@H](CN(C)S(=O)(=O)c2ccc(F)cc2)OCCCC[C@@H](C)O3)cc1 | -1.33% (inactive)
Cc1ccc(S(=O)(=O)N(C)C[C@@H]2OCCCC[C@@H](C)Oc3ccc(NS(=O)(=O)c4ccccc4)cc3C(=O)N([C@H](C)CO)C[C@H]2C)cc1 | 1.8% (inactive)
